UBC9 SUMO inh = SUMOylation inhibition | P63279 | HTRF SUMOylation assay, SAE1/SAE2 + UBC9, in vitro | inhibition, % at 35 µM | 0.36% of 290,000 active; in the data active = inhibition above about 50%, passing the limit was not always enough; inconclusive = no clear call, values can overlap the other calls
Redox H2O2 prof = compounds producing H2O2 with reducing agent – biochemical, NIH compound library profiling, artefact control for MLSCN library redox annotation, primary screen. DTT-dependent redox cycling H2O2, phenol red/HRP absorbance; 100% = 100 µM peroxide control, 0% = buffer. AID 878. 0.03% of 200,000 active. activation, % at 10 µM;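 active = activation of at least 50% relative to the plate's high and low controls in the primary single-dose screen; inactive = activation below 50%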;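 also: compound incubated with DTT at 0.8 mM final as the reducing agent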
Furin inh = blocks human furin protease activity. P09958. purified furin, fluorogenic substrate cleavage. inhibition, % at 20 µM or 30 µM. 0.061% of 220,000 active. AID 463115; in the data active = inhibition above about 25%
PKD1 kinase inh = blocks activity of human protein kinase D1. Q15139. PKD1 kinase fluorescence polarization assay. inhibition, % (concentration not given with the values). 0.056% of 200,000 active; in the data active = inhibition above about 50%
Target sequence (Q15139 whole entry, looked up): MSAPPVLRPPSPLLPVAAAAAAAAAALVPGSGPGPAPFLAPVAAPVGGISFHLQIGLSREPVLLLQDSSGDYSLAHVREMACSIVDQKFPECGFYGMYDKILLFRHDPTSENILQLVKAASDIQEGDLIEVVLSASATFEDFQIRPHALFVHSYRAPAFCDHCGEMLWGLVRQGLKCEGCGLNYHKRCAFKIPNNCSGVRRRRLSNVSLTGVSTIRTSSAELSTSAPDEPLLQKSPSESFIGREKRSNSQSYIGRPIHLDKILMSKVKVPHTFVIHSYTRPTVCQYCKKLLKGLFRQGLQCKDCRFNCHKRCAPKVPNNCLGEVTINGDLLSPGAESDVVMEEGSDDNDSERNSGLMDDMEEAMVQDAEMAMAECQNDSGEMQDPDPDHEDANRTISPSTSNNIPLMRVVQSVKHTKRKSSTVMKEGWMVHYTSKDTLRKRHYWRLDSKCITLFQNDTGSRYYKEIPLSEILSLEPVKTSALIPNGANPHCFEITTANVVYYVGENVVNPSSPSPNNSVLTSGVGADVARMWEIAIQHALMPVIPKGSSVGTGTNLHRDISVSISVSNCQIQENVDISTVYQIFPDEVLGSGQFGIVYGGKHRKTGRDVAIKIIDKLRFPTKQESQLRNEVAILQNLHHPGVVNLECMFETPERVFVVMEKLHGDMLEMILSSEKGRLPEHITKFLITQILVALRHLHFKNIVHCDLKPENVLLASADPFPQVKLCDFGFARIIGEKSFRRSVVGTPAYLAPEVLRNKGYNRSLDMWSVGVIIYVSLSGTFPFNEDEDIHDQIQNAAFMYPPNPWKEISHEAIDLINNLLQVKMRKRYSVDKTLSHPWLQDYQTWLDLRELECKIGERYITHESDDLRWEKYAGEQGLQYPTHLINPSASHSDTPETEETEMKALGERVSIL
p97 ATPase inh = blocks human p97 ATPase activity; inhibition, % at 8 µM; recombinant p97 ATPase, Kinase-Glo ATP luminescence, 3 h; P55072; 0.42% of 220,000 active; in the data active = inhibition above about 15%
FAS-TE inh = FAS thioesterase (human) inhibition. P49327. recombinant FAS-TE, OMFH fluorogenic substrate, fluorescence endpoint. inhibition, % at 15 µM. 0.67% of 360,000 active. AID 602261;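 active = compounds whose normalised, plate-corrected inhibition of enzyme fluorescence in the single-dose primary screen is 50% or more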
p97 inh conf = human p97 ATPase inhibition, confirmation; shares compounds with p97 ATPase inh; AID 1517; inhibition, % at 8 µM; recombinant p97 ATPase, Kinase-Glo ATP luminescence; 44% of 760 active;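 active = percent inhibition of p97 ATPase above a set limit, the primary screen's mean plus 3 SD, cut at about 15% in these data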
A number is an active result; - = inactive; ? = inconclusive; . = no result given. The list is not random: actives were taken first. Their share in the collection is about 1.2%.

SMILES	UBC9 SUMO inh	Redox H2O2 prof	Furin inh	PKD1 kinase inh	p97 ATPase inh	FAS-TE inh	p97 inh conf
CCCCn1nc(C(=O)Nc2ccc(-n3cnnn3)cc2)c2ccccc2c1=O	.	.	.	.	.	-	.
CC(=O)N(C)c1ccc(NC(=S)Nc2ccccc2)cc1	-	-	-	-	-	-	.
CC(C)(C)Nc1nc(NC(C)(C)C)nc(-n2ccnc2)n1	-	-	-	-	15.5	-	-
Cc1ccc(C2c3c(C)nn(-c4ccc([N+](=O)[O-])cc4)c3N=C3C(=O)Nc4ccccc4N32)cc1 (configuration not stated)	-	-	-	-	-	.	.
CC(=O)NS(=O)(=O)c1ccc(NC(=O)c2cc3c(=O)n4ccccc4nc3s2)cc1	-	.	-	.	16.8	-	-
CCOC(=O)/C(C(N)=NCCO)=C(/O)c1ccccc1	-	-	-	-	24.1	-	-
CCN(C(=O)C(C)N1C(=O)/C(=C/c2ccco2)SC1=S)C1CCS(=O)(=O)C1 (configuration not stated)	-	.	.	.	.	-	.
Cc1ccc(OCCC(=O)OCC(=O)N2CCN(S(=O)(=O)c3ccc(C)cc3)CC2)cc1	.	.	.	.	.	-	.
CCCCOc1ccc(S(=O)(=O)N2CCCCC2)cc1	-	.	.	.	.	-	.
Cc1c(N=C2C=C(Br)C(=O)C(Br)=C2)c(=O)n(-c2ccccc2)n1C	?	-	-	-	27.4	-	-
O=C(CSc1ccc(F)cc1)Nc1ccccc1Br	-	-	-	-	15	-	-
COc1ccc2c(c1)Cc1sc(NC(C)=O)nc1-2	-	-	-	-	-	-	.
COc1ccc2c(C(=O)CCl)c[nH]c2c1	-	.	-	.	36	-	43
CCCC1Nc2ccc(C(=O)O)cc2C2C=CCC12 (configuration not stated)	-	-	-	-	25.8	-	-
COc1cc(C(=O)Oc2ccccc2/C=N/NC(=O)c2ccc(C)c(Cl)c2)cc(OC)c1OC	-	-	-	-	-	-	.
C(=N\Nc1nc2ccccc2[nH]1)/c1cccc2cccnc12	-	.	-	.	20.1	-	-
O=C(O)COc1ccc(=O)n(-c2ccccc2)n1	-	-	-	-	-	-	.
CCOc1ccc(-c2cc(N3C(=O)Nc4ccccc4N3O)n[nH]2)cc1	-	-	-	-	16.6	-	-
CC1=NN(c2ccc(Cl)c(C(=O)O)c2)C(=O)C1	90.1	-	-	-	33.5	-	-
COC(=O)Cc1nc(Nc2ccccc2)sc1C	-	.	-	.	20.3	-	-
NC1=NC2(CCCCC2)N(c2cccc(Cl)c2)C(N)=N1	-	-	-	-	25.0	-	-
COc1ccccc1N1CCN(Cc2cnc3ccc(Cl)cn23)CC1	-	.	.	.	.	-	.
O=C1NC2(CCCCC2)OC12CCCCC2	.	.	.	.	.	-	.
O=c1cc(-c2ccc(O)c(-c3c(O)cc(O)c4c(=O)cc(-c5ccc(O)cc5)oc34)c2)oc2cc(O)cc(O)c12	-	-	-	-	40.6	-	63.9
O=C(OCc1cccc(Cl)c1)c1cc(S(=O)(=O)N2CCCCC2)ccc1N1CCOCC1	-	.	.	.	.	-	.
SMILES	UBC9 SUMO inh	Redox H2O2 prof	Furin inh	PKD1 kinase inh	p97 ATPase inh	FAS-TE inh	p97 inh conf
O=C(N/N=C/c1c[nH]c2ccc(Br)cc12)c1ccc2c(c1)OCO2	-	-	-	-	15.7	-	-
S=C1NC2=C(CCC/C2=C\c2ccc(Cl)cc2)C(c2ccc(Cl)cc2)N1 (configuration not stated)	-	.	-	.	18	-	-
O=C(NNC(=S)NC(=O)c1cccnc1)c1ccc(F)cc1	-	.	-	.	15	-	-
Nc1ncnc2oc(-c3ccco3)c(-c3ccco3)c12	77.6	-	-	-	16.9	-	-
NS(=O)(=O)c1ccc(N/N=C/c2ccc(O)c(O)c2O)c([N+](=O)[O-])c1	?	.	-	.	48	-	50
Cc1nc(S/C(=C\c2ccc(-c3ccc(C(=O)O)c(Cl)c3)o2)C(=O)O)n[nH]1	-	.	-	.	52.5	-	44.1
CC(C)C1Nc2ccc(C(=O)O)cc2C2C=CCC21 (configuration not stated)	-	-	-	-	-	-	.
COc1ccc(OC)c(NC(=O)c2nnn(CC(=O)Nc3ccc4c(c3)OCO4)c2N)c1	-	.	.	.	.	-	.
Cc1nc2c(C(=O)NCCc3ccccc3Cl)c[nH]n2c(=O)c1Cl	-	-	-	-	-	-	.
COc1ccc(OCCC(=O)OCC(=O)Nc2cccc(S(=O)(=O)N3CCCCC3)c2)cc1	.	.	.	.	.	-	.
CCCCn1nc2cc(C(=O)NCc3ccc(OC(F)(F)F)cc3)ccc2c1OC	-	-	-	-	16.0	-	-
CC1(C)Cc2c(cnn2-c2cccc(F)c2)C(NC(=O)c2ccc(=O)[nH]n2)C1 (configuration not stated)	.	.	.	.	.	-	.
O=C(Nc1ccc(S(=O)(=O)N2CCOCC2)cc1)c1ccc(Cl)cc1Cl	-	.	.	.	.	-	.
